Assay results as given in PubChem BioAssay.
Active and inactive are the calls of the source.

Columns and labels:
[1] = tested on: Plasmodium falciparum Sir2 (PF13_0152, Sir2A); assay: Plasmodium falciparum Sir2A binding compounds – biochemical, small-molecule microarray, 635 nm fluorescence, primary screen (AID 1098); conditions: fluorescence 635 nm, higher = more signal;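 note: score merges spot fluorescence intensity with its signal-to-noise ratio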
[2] = probe aDKK1 binding to arrayed compounds – biochemical, biotinylated probe, 635/667 nm fluorescence, primary screen (AID 1099); conditions: small-molecule microarray, higher = more signal;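 note: score merges 667nm spot fluorescence with signal to noise across triplicate slides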
[3] = probe aCHRDL2 binding to arrayed compounds – biochemical, biotinylated probe, 635/667 nm fluorescence, primary screen (AID 1100); conditions: small-molecule microarray, higher = more signal
[4] = change in splice reporter luminescence, either direction, cell-based, HEK293, spliceosome inhibition project, primary screen (AID 1101); conditions: HEK293 splicing luciferase reporter, 24 h, higher = more signal, called active from +8 up or from −8 down;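 note: HEK293 cells carrying a splicing-competent luciferase reporter gene; test concentration not given here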
[5] = target: Fibroblast growth factor 10 (Homo sapiens) (UniProt O15520); assay: compounds binding fibroblast growth factor 10 – biochemical, small-molecule microarray, 635 nm fluorescence, primary screen (AID 1102); conditions: FGF10 binding, fluorescence 635 nm, higher = more signal
Sequence of Fibroblast growth factor 10 (Homo sapiens) (O15520 whole entry, looked up): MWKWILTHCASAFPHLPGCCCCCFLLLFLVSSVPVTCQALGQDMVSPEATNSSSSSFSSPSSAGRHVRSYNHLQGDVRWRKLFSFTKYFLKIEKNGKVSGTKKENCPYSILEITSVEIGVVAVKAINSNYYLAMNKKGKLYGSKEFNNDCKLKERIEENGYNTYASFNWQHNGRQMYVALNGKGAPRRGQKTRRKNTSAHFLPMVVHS

[6] = tested on: glycogen synthase kinase-3 (GSK3A per assay name; protocol says GSK3B); assay: compounds binding glycogen synthase kinase-3 – biochemical, small-molecule microarray, 635 nm fluorescence, GSK3A, primary screen (AID 1103); conditions: fluorescence 635 nm, higher = more signal; note: the record names both GSK3A and GSK3B
[7] = target: Epidermal growth factor receptor (Homo sapiens) (UniProt P00533); assay: compounds binding epidermal growth factor receptor – biochemical, small-molecule microarray, 635 nm fluorescence, primary screen (AID 1104); conditions: EGFR binding, higher = more signal;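 note: score merges 667 nm emission intensity with spot signal to noise over triplicate slides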
Sequence of Epidermal growth factor receptor (Homo sapiens) (P00533 whole entry, looked up): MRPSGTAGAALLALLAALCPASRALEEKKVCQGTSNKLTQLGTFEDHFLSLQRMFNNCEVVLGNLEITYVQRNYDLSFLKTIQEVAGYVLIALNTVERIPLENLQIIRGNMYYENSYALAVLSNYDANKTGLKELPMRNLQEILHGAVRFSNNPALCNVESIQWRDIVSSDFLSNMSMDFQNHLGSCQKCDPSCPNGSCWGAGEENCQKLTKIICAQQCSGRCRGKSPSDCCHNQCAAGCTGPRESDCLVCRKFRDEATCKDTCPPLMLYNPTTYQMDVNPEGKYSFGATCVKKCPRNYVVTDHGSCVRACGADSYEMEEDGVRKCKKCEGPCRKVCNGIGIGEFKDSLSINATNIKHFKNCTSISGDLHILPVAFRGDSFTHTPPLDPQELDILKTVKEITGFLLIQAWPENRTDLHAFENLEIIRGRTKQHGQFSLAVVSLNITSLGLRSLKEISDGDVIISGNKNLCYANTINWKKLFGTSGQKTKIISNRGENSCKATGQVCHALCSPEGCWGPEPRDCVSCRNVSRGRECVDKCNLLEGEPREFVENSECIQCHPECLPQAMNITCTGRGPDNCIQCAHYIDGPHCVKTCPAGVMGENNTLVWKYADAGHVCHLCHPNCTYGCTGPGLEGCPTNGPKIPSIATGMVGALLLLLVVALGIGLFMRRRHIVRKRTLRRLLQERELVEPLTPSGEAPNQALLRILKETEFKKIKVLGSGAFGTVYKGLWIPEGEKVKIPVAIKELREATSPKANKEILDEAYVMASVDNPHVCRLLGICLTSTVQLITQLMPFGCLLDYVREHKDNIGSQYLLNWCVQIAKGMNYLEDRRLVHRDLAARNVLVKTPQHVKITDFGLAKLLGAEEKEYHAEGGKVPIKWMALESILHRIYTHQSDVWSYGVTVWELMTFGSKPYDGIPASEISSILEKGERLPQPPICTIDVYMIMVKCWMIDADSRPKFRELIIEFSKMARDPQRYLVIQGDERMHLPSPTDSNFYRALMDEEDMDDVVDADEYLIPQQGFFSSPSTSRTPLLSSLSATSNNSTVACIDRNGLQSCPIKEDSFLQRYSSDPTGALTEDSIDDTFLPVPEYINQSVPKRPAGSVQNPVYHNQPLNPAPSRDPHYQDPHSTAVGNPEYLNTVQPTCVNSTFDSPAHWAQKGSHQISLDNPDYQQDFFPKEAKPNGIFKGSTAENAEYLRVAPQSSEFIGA

[8] = target: Follistatin-related protein 3 (Homo sapiens) (UniProt O95633); assay: compounds binding follistatin-related protein 3 – biochemical, small-molecule microarray, 635 nm fluorescence, primary screen (AID 1105); conditions: FSTL3 binding, higher = more signal;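 note: score merges emission near 667 nm and signal to noise per printed spot across three slides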
Sequence of Follistatin-related protein 3 (Homo sapiens) (O95633 whole entry, looked up): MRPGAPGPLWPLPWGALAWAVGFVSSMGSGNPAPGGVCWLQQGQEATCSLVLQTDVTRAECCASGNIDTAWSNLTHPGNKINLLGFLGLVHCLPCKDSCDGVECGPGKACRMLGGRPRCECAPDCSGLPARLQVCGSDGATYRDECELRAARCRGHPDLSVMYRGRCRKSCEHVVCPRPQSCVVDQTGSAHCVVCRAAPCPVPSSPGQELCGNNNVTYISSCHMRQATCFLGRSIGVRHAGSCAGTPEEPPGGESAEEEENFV

[9] = target: Dickkopf-related protein 1 (Homo sapiens) (UniProt O94907); assay: small molecules binding DKK1 protein – biochemical, small-molecule microarray, 635 nm fluorescence scan, primary screen (AID 1106); conditions: higher = more signal;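 note: score merges emission near 667 nm with signal to noise over three replicate slides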
Sequence of Dickkopf-related protein 1 (Homo sapiens) (O94907 whole entry, looked up): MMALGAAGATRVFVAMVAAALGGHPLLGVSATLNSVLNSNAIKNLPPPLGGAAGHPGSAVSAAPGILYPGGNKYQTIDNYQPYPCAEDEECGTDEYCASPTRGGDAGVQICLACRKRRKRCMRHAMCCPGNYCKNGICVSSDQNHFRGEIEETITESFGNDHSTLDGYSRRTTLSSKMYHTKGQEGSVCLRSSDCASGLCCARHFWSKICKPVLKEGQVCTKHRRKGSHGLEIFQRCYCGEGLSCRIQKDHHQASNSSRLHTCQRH

[10] = tested on: Inhibin beta A chain (activin A); assay: small molecules binding activin A – biochemical, small-molecule microarray, 635 nm fluorescence scan, primary screen (AID 1107); conditions: INHBA, higher = more signal;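 note: mouse activin A protein probed at 4.33 µg/mL on printed slides; score merges bound-protein fluorescence near 667 nm with spot signal-to-noise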
[11] = tested on: Human papillomavirus type 1a protein E7 (residues 44-93); assay: small molecules binding HPV E7 44-93 – biochemical, small-molecule microarray, residues 44-93, 635 nm fluorescence, primary screen (AID 1108); conditions: fluorescence 635 nm, higher = more signal;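 note: E7 fragment applied at 1 µg/mL in TBST for 1 h at 4 C; score combines spot fluorescence with its signal to noise ratio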
[12] = hepatitis C replication reporter changes, two-sided – Huh7 cells, luciferase reporter, HCV replication inhibitor project, primary screen (AID 1109); conditions: Huh7 HCV replicon luciferase reporter, 48 h; higher = more signal;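 note: huh7 hepatoma cells harbouring a luciferase neomycin HCV replicon reporter; luciferase luminescence as measure of HCV replicon replication; test concentration not given here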
[13] = target: Left-right determination factor 2 (Homo sapiens) (UniProt O00292); assay: small molecules binding LEFTY2 protein – biochemical, small-molecule microarray, 635 nm fluorescence scan, primary screen (AID 1110); conditions: higher = more signal
Sequence of Left-right determination factor 2 (Homo sapiens) (O00292 whole entry, looked up): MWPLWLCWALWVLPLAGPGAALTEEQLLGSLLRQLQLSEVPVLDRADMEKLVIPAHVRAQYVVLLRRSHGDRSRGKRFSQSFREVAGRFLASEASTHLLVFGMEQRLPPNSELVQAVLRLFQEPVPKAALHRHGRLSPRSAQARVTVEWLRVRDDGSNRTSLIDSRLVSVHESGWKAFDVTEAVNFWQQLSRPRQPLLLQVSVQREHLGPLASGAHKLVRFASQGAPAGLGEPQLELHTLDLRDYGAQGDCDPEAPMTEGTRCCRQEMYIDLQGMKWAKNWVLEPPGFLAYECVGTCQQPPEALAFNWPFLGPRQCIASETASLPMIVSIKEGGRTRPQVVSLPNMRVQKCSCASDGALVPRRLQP

[14] = target: Calmodulin-1 (Homo sapiens) (UniProt P0DP23); assay: small molecules binding calmodulin-1 with EGTA – biochemical, small-molecule microarray, Cy5-labelled CALM1, profiling panel (AID 1111); conditions: Cy5-CALM1 binding fluorescence, higher = more signal;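 note: labelled calmodulin applied in Tris saline Tween buffer holding calcium plus EGTA and DTT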
[15] = target: Calmodulin-1 (Homo sapiens) (UniProt P0DP23); assay: small molecules binding Ca-loaded calmodulin-1 – biochemical, small-molecule microarray, Cy5-labelled CALM1, plus calcium, artefact control for SMM control-protein annotation, profiling panel (AID 1112); conditions: Cy5-CALM1 binding fluorescence, higher = more signal;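 note: score merges spot fluorescence with signal to noise from triplicate slides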
[16] = probe aWnt5a binding to arrayed compounds – biochemical, biotinylated probe, 635/667 nm fluorescence, primary screen (AID 1113); conditions: small-molecule microarray, higher = more signal;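 note: score merges 667 nm fluorescence intensity with signal-to-noise per printed feature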
[17] = probe aShh binding to arrayed compounds – biochemical, biotinylated probe, 635/667 nm fluorescence, primary screen (AID 1114); conditions: small-molecule microarray, higher = more signal;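 note: probe is biotin-labelled aShh protein from a stem cell growth factor screen; measures binding of labelled protein to compounds printed on the slide; score merges feature fluorescence at 667 nm with signal-to-noise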
[18] = probe aNog binding to arrayed compounds – biochemical, biotinylated probe, 635/667 nm fluorescence, primary screen (AID 1115); conditions: small-molecule microarray, higher = more signal;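 note: probe is biotinylated aNog protein used at 0.15 µg/mL for 1 h at 4 C; z-score combines 667 nm fluorescence of each spot with its signal to noise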
[19] = target: Torsin-1A-interacting protein 1 (Homo sapiens) (UniProt Q5JTV8); assay: compound microarray binding of lysate hLAP1 – cell lysate, small-molecule microarray, COS7 lysate, 635/667 nm fluorescence, primary screen (AID 1116); conditions: 635 nm fluorescence, higher = more signal
Sequence of Torsin-1A-interacting protein 1 (Homo sapiens) (Q5JTV8 whole entry, looked up): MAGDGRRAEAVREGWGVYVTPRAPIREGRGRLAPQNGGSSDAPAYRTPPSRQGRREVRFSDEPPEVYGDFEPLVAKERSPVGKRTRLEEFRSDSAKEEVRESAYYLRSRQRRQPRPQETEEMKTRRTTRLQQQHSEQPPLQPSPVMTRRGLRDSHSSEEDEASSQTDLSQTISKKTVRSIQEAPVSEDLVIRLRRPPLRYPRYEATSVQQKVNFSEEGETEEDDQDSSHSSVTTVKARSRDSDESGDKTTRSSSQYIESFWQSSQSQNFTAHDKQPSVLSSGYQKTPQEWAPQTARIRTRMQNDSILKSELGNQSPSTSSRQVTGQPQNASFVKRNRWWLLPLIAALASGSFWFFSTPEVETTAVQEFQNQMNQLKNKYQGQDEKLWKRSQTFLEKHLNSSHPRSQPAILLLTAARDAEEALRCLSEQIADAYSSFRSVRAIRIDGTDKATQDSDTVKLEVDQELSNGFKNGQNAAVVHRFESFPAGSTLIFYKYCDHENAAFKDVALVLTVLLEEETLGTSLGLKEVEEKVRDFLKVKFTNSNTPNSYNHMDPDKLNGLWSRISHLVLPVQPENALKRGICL

[20] = target: Alpha-bungarotoxin (Bungarus multicinctus) (UniProt P60615); assay: compounds binding labelled alpha-BTX control protein – biochemical, small-molecule microarray, Alexa647 label, 635/667 nm fluorescence, artefact control for SMM control protein annotation, profiling panel (AID 1117); conditions: alpha-BTX-A647 binding fluorescence, higher = more signal
Sequence of Alpha-bungarotoxin (Bungarus multicinctus) (P60615 whole entry, looked up): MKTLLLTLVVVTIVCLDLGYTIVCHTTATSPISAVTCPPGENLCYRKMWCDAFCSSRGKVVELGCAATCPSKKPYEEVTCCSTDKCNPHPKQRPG

Row | SMILES | composite z-score [1] | composite z-score [2] | composite z-score [3] | z-score [4] | composite z-score [5] | composite z-score [6] | composite z-score [7] | composite z-score [8] | composite z-score [9] | composite z-score [10] | composite z-score [11] | z-score [12] | composite z-score [13] | composite z-score [14] | composite z-score [15] | composite z-score [16] | composite z-score [17] | composite z-score [18] | composite z-score [19] | composite z-score [20]
1 | C=CCC(OC(C)=O)[C@@H]1[C@@H](N(Cc2ccc(-c3cccc(C(F)(F)F)c3)o2)C(=O)Cc2ccc(OC)cc2)c2cc(OCCCO)ccc2N1C(=O)Cc1ccc(OC)cc1 (stereo not given in full) | 0.294 | -0.22 | 0.373 | -1.94 (inactive) | -0.593 | -1.7 | -0.719 | -0.391 | -0.227 | 0.925 | -0.641 | -1.46 | -0.606 | -0.503 | -1.26 | -0.203 | -0.0035 | -0.196 | -0.347 | -0.132
2 | COC(=O)c1nc2oc1CC[C@@H](CO)NC(=O)N(C)Cc1cn(nn1)C[C@H](Cc1ccccc1)NC2=O | 0.68 | -0.268 | 0.269 | -0.275 (inactive) | 0.133 | -0.587 | -0.647 | -0.221 | -0.4 | 0.697 | -0.205 | 1.34 | -1.11 | -0.423 | 0.376 | -0.129 | 0.0639 | 0.582 | 0.481 | 0.981
3 | O=C1O[C@H](c2ccccc2)[C@H](c2ccccc2)N2[C@H]1[C@@H](C(=O)NC[C@H](O)c1ccccc1)[C@]1(C(=O)Nc3ccc(C#CC4=CCCCC4)cc31)[C@H]2c1ccc(O)cc1 | 1.29 | 0.137 | 0.176 | -2.1 (inactive) | 1.3 | 1.29 | 0.57 | 1.33 | 0.542 | -0.201 | 1.38 | -2.02 | 0.538 | 0.784 | -0.566 | -0.0403 | -0.0146 | 0.0129 | 0.705 | 1.52
